# A selection: hits, their analogues and other compounds. The true share with any hit is near 2.9%.
# SNCA expr inhib = Primary qHTS assay for inhibitors of alpha-synuclein gene (SNCA) expression; 140,000 compounds, 0.17% hits; HEK-293 SNCA-luciferase knock-in, luminescence, 24 h; Potency, µM (doses to about 57.2 µM), inactives show at the highest dose activity change, negative = inhibition, hits mostly inhibitors; AID 1671194, 2021;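 further: potency means the concentration at half of the fitted maximal effect; plate controls were DMSO cells for no effect and cell-free wells for full effect; nearly all actives have a fitted effect of over 45% in size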
# SNCA viab count = GF-AFC viability counterscreen for inhibitors of alpha-synuclein gene (SNCA) expression; HEK-293-SNCA-luc viability, GF-AFC fluorescence, 24 h; Potency, µM (highest dose often 57.1 µM), for inactives: at the top dose activity change, negative = cytotoxicity, actives largely listed as cytotoxic; 150,000 compounds, 0.12% hits; AID 1671193, 2021;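 further: potency means the concentration at half of the fitted maximal effect; 0% = DMSO-treated cells and -100% = medium-only wells without cells; nearly all actives have a fitted effect of over 30% in size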
#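 Cytotoxicity counterscreen: after 24 h compound treatment of genome-edited SNCA-luciferase HEK-293 cells, live-cell protease substrate GF-AFC read by fluorescence after 30 min; activity scaled between DMSO (0%) and medium-only (-100%), curves Hill-fitted.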
# KDM5B inh = Primary screen for KDM5B Histone Demethylases FDH-coupled qHTS; Lysine-specific demethylase 5B (Homo sapiens), Q9UGL1; KDM5B demethylase, FDH-coupled NADH fluorescence (FDH is formaldehyde dehydrogenase); Potency, µM (top dose mostly 57.7 µM), most hits filed as inhibitors; 220,000 compounds, 2.6% hits; AID 1347165, 2019; further: potency means the concentration at half of the fitted maximal effect; 0% is about no effect; nearly all actives have a fitted effect of over 70% in size
#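 Measured: NADH fluorescence change, 30 min, RT. System: KDM5BΔAP 200 nM final, H3K4me3 peptide, α-KG, Fe(II), ascorbate, NAD⁺ plus FDH, pH 7.5 HEPES. Compounds: titrated, 10 min pre-incubation with enzyme.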
# IP6K1 inhibitor = Primary qHTS assay for small molecule inhibitors of Inositol hexaphosphate kinase 1 (IP6K1). Inositol hexakisphosphate kinase 1 (Homo sapiens), Q92551. IP6K1 kinase, ADP-Glo luminescence, 2 h; hits give low values. activity change, % (series mostly up to about 58 µM). 140,000 compounds, 0.81% hits. AID 1645851, 2021; in the data active means activity change below about -25%; further: on the % scale 0 is the no-effect control and ±100 the full control effect
# Target sequence (Q92551 whole entry, looked up): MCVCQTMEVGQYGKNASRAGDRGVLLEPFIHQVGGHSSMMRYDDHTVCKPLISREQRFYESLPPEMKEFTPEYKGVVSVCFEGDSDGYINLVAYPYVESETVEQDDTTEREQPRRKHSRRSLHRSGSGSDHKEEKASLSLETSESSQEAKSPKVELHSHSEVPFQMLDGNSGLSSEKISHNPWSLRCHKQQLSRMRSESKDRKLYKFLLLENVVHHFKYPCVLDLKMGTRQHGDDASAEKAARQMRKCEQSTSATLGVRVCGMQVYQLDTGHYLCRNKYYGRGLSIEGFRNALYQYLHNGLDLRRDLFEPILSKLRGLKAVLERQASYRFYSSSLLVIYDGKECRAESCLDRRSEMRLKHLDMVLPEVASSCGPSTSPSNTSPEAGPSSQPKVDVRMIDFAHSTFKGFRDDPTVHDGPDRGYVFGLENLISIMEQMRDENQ
#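 ADP-Glo luminescence measures ADP made by human IP6K1 during a 2 h RT reaction with ATP/IP6 (mix at 1.3 mM/130 uM); top library doses 57.5 and 19.1 uM final.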
# An asterisk follows results filed as active; i = inactive; ? = inconclusive; . = no result given; ! = a repeat was not active; [ ] = remark or other dose. Unless noted, the call rests on the fitted dose curve; in most records, active means well fitted curve in the direction sought with a large enough effect; inconclusive means small, poorly fitted or top-dose-only effect, or another doubt; inactive means no such curve, though single readings can be large; an effect the other way counts as inactive or inconclusive.
SMILES,SNCA expr inhib,SNCA viab count,KDM5B inh,IP6K1 inhibitor
COc1cccc(NC(=O)C2(C)CCCc3cnc(N(C)C)nc32)c1 (centres undefined),?,-15%[87.6 µM],40µM*,5
CN(c1ccccc1)c1ccc2nnc(-c3cc(C(=O)NCc4cccnc4)ccn3)n2n1,-4%[87.6 µM],-8%[87.6 µM],35µM*,-7
COc1ccc(-c2nnc(C[C@@H]3C[C@@H](C(C)C)[C@H](CN4CCN(c5ncccn5)CC4)C=C3C)o2)cc1,?,?,?,18
Nc1nnnn1Cc1nnc(SCc2ccccc2F)n1-c1ccccc1,.,.,i,.
Cc1ccc2c(COC(=O)c3cccs3)cc(=O)oc2c1,.,.,i,.
O=C(O)CCC(=O)N[C@H]1CO[C@H]2[C@@H]1OC[C@@H]2Nc1nccc(-c2ccco2)n1,-5%[87.6 µM],5%[87.6 µM],32µM*,10
Cc1ccc(NC(=O)N2CC(CN3C(=O)c4c(c(C)nn4-c4ccccc4)C3C)C2)cc1F (centres undefined),.,.,.,2
CC(=O)Nc1cccc(-c2cnc3[nH]cc(CC(=O)N4CCOCC4)c3c2)c1,42%[87.6 µM],5%[87.6 µM],32µM*,5
Cc1ccc(C(=O)N2CCC3(CC2)N=C(c2ccc(C)cc2)NO3)cc1,26%,-1%,i,-19
COc1cccc(NC(=O)N2CCCC3(C2)Nc2cccnc2NC3=NC2CCCC2)c1 (centres undefined),-15%,-26%,?,0
COc1ccc(Cl)cc1-c1ccc2c(c1)C(=O)N1CCN(C(=O)c3ccccc3)C[C@@H]1C(=O)N2,?,-11%,22µM*,-4
COc1ccccc1-c1ccc(CN2CCCCC2C(=O)NCC(F)(F)F)cc1 (centres undefined),.,.,.,26
Cc1cn2cc(CNC(=O)c3ccc(CN4CCCN(C)CC4)[nH]c3=O)nc2s1,?,-4%,28µM*,14
CCOc1ccc(-c2cc3c(=O)n(CCNC(=O)c4cccc5[nH]ccc45)ccn3n2)cc1,88%,-15%,28µM*,-1
CC(=O)Nc1ccc(SC(C)C(=O)c2ccc3c(c2)NC(=O)CO3)cc1 (centres undefined),.,.,i,.
CC1(C(=O)NC2CCC2)CN(Cc2ccccc2)Cc2ccc(N3CCOCC3)nc21 (centres undefined),-9%[87.6 µM],?,35µM*,-5
Cn1ccc(C(=O)N[C@@H]2COCC[C@@H]2OCc2cscn2)cc1=O,-14%,2%,28µM*,-2
CCCn1cc(-c2ccnc(NCc3c(F)ccc(C)c3F)n2)c(C)n1,-18%,-19%,?,0
O=C(CCn1nc(-c2ccccc2)c2ccccc2c1=O)Nc1cccc2ccccc12,.,.,i,.
COc1cc2c(cc1-c1ccc(F)cc1)OCC(C)(C)CC2CO (centres undefined),.,.,.,-14
Cn1ncc2c(C(=O)N3CCN(Cc4ccccc4)CC3)cc(-c3ccc(Cl)cc3)nc21,?,-9%,.,-1
CC1(CCCCN2CCOCC2)COc2ccc(C(=O)NCc3ccc(F)cc3)cc2N1 (centres undefined),-8%,5%,28µM*,-1
Cc1noc(C)c1CCCNC(=O)c1ccc(N2CCN(CC3CC3)CC2)nc1,1%,-4%,28µM*,6
CCN(CC)CCNC(=O)c1ccc2c(c1)n(Cc1cccc(F)c1)c(=O)c1ccnn12,?,-4%,28µM*,1
O=C(Nc1cc(C(F)(F)F)ccc1C(=O)O)c1ccccc1Cl,.,.,i,.
SMILES,SNCA expr inhib,SNCA viab count,KDM5B inh,IP6K1 inhibitor
COc1cccc(-c2nn(-c3ccccc3)c(OC(C)=O)c2-c2ccc(NC(=O)C3CCCC3)cc2)c1,-4%,2%,13µM*,4
COc1cccc(C(=O)N(C)CCCNC(=O)c2nc3ccccc3c(=O)[nH]2)c1,.,.,i,.
COc1ccc(-c2cc(-c3cccc(CO)c3)cn3cncc23)cc1,?,?,?,-17
CC(=O)c1ccc(N2CCN(S(=O)(=O)c3cc(-c4noc(C)n4)ccc3C)CC2)cc1,-21%,5%,i,5
CSc1cccc(NC(=O)c2ccc3c(c2)N(C)C2CCCCN2C3=O)c1 (centres undefined),?,20%[12.5 µM],?,-9
CCOc1ccc(-c2noc(-c3nnn(-c4cccc(C)c4C)c3N)n2)cc1,.,.,i,.
Cn1ncc2c(C(=O)NCc3ccc(Cl)cc3)cc(-c3ccccc3F)nc21,.,.,.,18
COc1ccc(CNC[C@H]2Cn3c(-c4ccc(Cl)cc4)cnc3CO2)cc1,-11%[87.6 µM],-16%[87.6 µM],i,20
CCOC(=O)c1ccc(NC(=O)N2CCc3c(nc4cc[nH]n4c3=O)C2)cc1,6%,9%,22µM*,1
COc1ccc(-c2cn3c(n2)CO[C@@H](CNS(C)(=O)=O)C3)cc1,31%[87.6 µM],-7%[87.6 µM],?,-9
Cn1ncc2c(-c3ccc([S+](C)(=O)[O-])cc3)cc(C(=O)NCc3ccc(F)cc3)nc21,?,-22%,79µM*,4
Cc1ccc(-c2cccc(CN3CCCC3C(=O)NCc3cccc(Cl)c3)c2)cc1Cl (centres undefined),.,.,.,6
COc1ccc(-c2ccc(-c3nc(CC(C)C)no3)cn2)c2cccnc12,-15%,-17%,28µM*,-4
Cc1ccc(CN2CCn3c(nn(-c4ccc([N+](=O)[O-])cc4)c3=O)C2)cc1,-3%,-12%,?,14
CCc1noc(-c2cccn3c(CNC(=O)C(C)Oc4ccccc4)nnc23)n1 (centres undefined),6%,2%,?,-3
COc1ccc(-c2cc(C(=O)NCC(C)C)c3c(C4CCCN4)nn(C)c3n2)cc1 (centres undefined),11%,-11%,50µM*,15
Cc1ccccc1-c1nc(N2CCOCC2)cc2c1CN(CC1CC1)C2=O,-5%[87.6 µM],-13%[87.6 µM],35µM*,17
c1ccc(CCNc2ncncc2-c2nc(-c3ccccc3)no2)cc1,1%,3%,35µM*,-6
COc1ccc(CN2CCNc3cnc(Nc4ccccc4)cc3C2)cc1,-15%[87.6 µM],-2%[87.6 µM],35µM*,-20
CC#CCn1cc2c3c(cccc31)[C@H](CC(C)C)N[C@H](C(=O)NCCNC(C)=O)C2,-4%[87.6 µM],-1%[87.6 µM],32µM*,9
Cc1cccc(C(=O)N[C@@H](C)C(=O)N2CCN(c3ncccn3)CC2)c1,.,.,i,.
Cc1ccc(-c2cn[nH]c2C2CCCN(C(=O)c3[nH]ncc3Cl)C2)cc1 (centres undefined),?,?,i,5
CCS(=O)(=O)Nc1ccc2[nH]c(O)c(C(=Nc3ccc(CN4CCCCC4)cc3)c3ccccc3)c2c1,1.2µM*,?,.,.
CC(C)C(C)(C#N)NC(=O)CC1CC2CCC1C2 (centres undefined),.,.,i,.

# Source: PubChem BioAssay
